In the library only some 32% were active in any assay of this set; here they are far more common.
CYP2C19 activ: cytochrome P450 2C19 (human) activation; P33261; recombinant CYP2C19, luciferin-H EGE luminescence; hits give high values; 0 = fully inhibited enzyme, 1 = untreated enzyme; activation factor at 5 µM; 96,000 tested, under 10 active;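 active means activation factor of at least 2 at 5 µM in the primary screen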;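 further: 0 = wells with 2.5 mM tranylcypromine and 1 = vehicle-only wells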
CYP2C19 inh: blocks human cytochrome P450 2C19 | 96,000 compounds, 21% hits | AID 778 | CYP2C19 Supersomes, luciferin-H EGE luminescence, 30 min | inhibition, % at 5 µM;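 active means CYP2C19 inhibition above a set limit at 5 µM in the primary screen, cut at about 50% in these data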;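 further: plate controls were negative control wells for no effect and 2.5 mM tranylcypromine positive control for full effect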
PostGolgi ctrl: growth of the yeast control strain, post-Golgi counter-screen; efflux-deficient yeast background strain, growth absorbance A615, 16 h; inhibition, % at 10 µM; 98,000 compounds, 5% hits; AID 738
CYP2C9 act: increases human cytochrome P450 2C9 activity; P11712; recombinant CYP2C9, luciferin-H conversion, luminescence; hits give high values; factor 1 = untreated enzyme, 0 = blocked; activation factor at 5 µM; 96,000 compounds, 1.4% hits; AID 1024;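 active means activation factor of 2 or more for CYP2C9 at a 5 µM dose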;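 further: 0 = sulfaphenazole-blocked wells and 1 = vehicle-only wells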
Target sequence (P11712 whole entry, looked up): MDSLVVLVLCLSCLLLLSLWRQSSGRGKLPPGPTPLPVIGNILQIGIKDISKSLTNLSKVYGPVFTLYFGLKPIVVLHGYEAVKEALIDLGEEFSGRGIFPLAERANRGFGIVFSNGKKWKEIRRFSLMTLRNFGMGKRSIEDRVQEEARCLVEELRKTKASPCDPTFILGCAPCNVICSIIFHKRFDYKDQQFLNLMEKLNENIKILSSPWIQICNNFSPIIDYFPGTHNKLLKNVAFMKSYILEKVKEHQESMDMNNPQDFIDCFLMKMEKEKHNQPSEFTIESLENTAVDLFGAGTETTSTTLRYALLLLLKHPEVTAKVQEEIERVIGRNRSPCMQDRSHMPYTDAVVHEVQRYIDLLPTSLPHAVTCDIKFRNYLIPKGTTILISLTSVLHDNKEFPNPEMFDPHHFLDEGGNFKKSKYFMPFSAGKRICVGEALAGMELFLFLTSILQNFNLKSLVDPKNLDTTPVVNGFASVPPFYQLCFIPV
PostGolgi yeast: growth inhibition of a yeast mutant, post-Golgi transport screen | inhibition, % at 10 µM | 98,000 compounds, 0.9% hits | AID 739 | post-Golgi transport phenotypic cell assay;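 further: yeast cells grown in 1536-well plates; yeast grown about 18 h at 30C before absorbance read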
CYP2C9 inh: blocks human cytochrome P450 2C9 | P11712 | CYP2C9 Supersomes, luciferin-H conversion, luminescence | inhibition, % at 5 µM | 96,000 compounds, 20% hits | AID 777;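 active means blocking of liver enzyme CYP2C9 beyond about 50% at 5 µM, limit read from the data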
* marks the source's active call; other numbers are inactive results; nt = no result shown. Unless noted, no stated cut-off is given here; in the data, active means inhibition above about 30%; inactive means the rest.

SMILES	CYP2C19 activ	CYP2C19 inh	PostGolgi ctrl	CYP2C9 act	PostGolgi yeast	CYP2C9 inh
COc1ccc(S(=O)(=O)N(CC(=O)N/N=C/c2cccs2)c2cc(C)cc(C)c2)cc1OC	0.5	52.6*	22.4	0.4	-8.5	59.8*
CC(C)NC(=O)CCS(=O)(=O)c1cccc2nonc12	0.8	15.3	13.1	1.4	29.4	-39.4
CC(=O)N1CCN=C1SCc1ccccc1	0.9	8.1	6.5	1	-4.0	-3.8
CCOc1cc(CNc2ccc3[nH]c(=O)[nH]c3c2)ccc1OCC(=O)NC(C)(C)C	0.9	7.2	-4.7	0.9	-2.3	9.6
O=c1c(C(c2ccccc2)c2c(O)sc3ccccc3c2=O)c(O)sc2ccccc12	1	1.3	14.8	0.1	-3.2	94.9*
c1cc2c(cc1-c1cnc3n1CCC3)OCCO2	1	-2.7	37.1*	1	-5.5	-2.0
O=C(N/N=C/c1c[nH]c2ccc(Br)cc12)c1ccn(Cc2ccc(Cl)cc2)n1	0.7	29.9	56.5*	0.5	3.3	48.5
CCOC(=O)c1c(C)[nH]c(C(=O)CN2CC(C)OC(C)C2)c1C (configuration not stated)	0.7	27.7	-5.8	0.8	-1.1	17.0
COc1ccc(C(=O)COc2ccc(NC(C)=O)cc2)cc1	0.5	47.8	1.3	0.5	-2.1	45.4
COC(=O)c1ccccc1NC(=O)c1ccc(Cn2cc(Cl)cn2)o1	0.5	50.4*	9.5	1.3	-6.3	-32.6
Cc1c(NS(=O)(=O)c2cccs2)c(=O)n(-c2ccccc2)n1C	0.4	55.1*	0.3	0.7	22.9	29.1
Cc1cccc(N2CCCC2=Nc2ccc(Br)cc2C#N)c1	1	2.3	7.1	0.9	-9.4	6.5
CN(C)c1ccc(C2N(c3ccc(F)cc3)C(=O)C3CCCN32)cc1 (configuration not stated)	0.6	35.7	-3.9	0.7	-2.7	30.0
Cc1cc(OCC(=O)Nc2ccc3c(c2)OCCO3)ccc1Cl	0.8	17.0	-0.9	0.9	-8.7	14.8
Cc1ccccc1-n1c(C)nnc1SCc1nc2ccccc2s1	0.2	75.7*	0.0	0.8	-0.3	22.3
COc1cccc(C2=NOC(C(=O)NCC3CCCO3)C2)c1 (configuration not stated)	0.9	11.1	25.1	1.7	1.1	-70.1
O=[N+]([O-])c1ccc(N2CCCC2)cc1NC(c1ccccc1)c1ccccc1	0.9	9.3	12.3	0.7	-0.8	29.6
Cc1nc(CNS(=O)(=O)c2ccc3ccccc3c2)cs1	0.5	45.2	12.1	2*	3.0	-101.2
Cc1cccc(OCCCC(=O)Nc2ccc(N3CCCCC3)cc2)c1	0.8	23.2	1.2	0.8	-10.8	17.6
CCC(C)NC(=O)c1ccccc1NC(=O)c1ccc(CSc2ccc(C)cc2)cc1 (configuration not stated)	1.1	-5.0	-5.6	0.8	1.5	23.5
COc1ccccc1/C=C/C=N/N1CCN(Cc2ccc(Cl)cc2)CC1	0.5	52.4*	12.8	1.2	-0.3	-19.4
CCC(CC)c1nnc(NC(=O)c2ccc3ccccc3n2)s1	nt	nt	7.5	nt	4.5	nt
COc1cc(C(=O)Oc2ccccc2)ccc1OCc1c(C)noc1C	1	4.3	1.9	1	9.3	3.1
CCN(CC)c1nc2ccccc2nc1-n1nc(C)cc1C	0.5	48.2	42.8*	0.6	-10.2	39.2
CCOC(=O)c1nnc(-c2ccccc2)nc1NCc1ccc(Cl)cc1	0.9	14.2	38.8*	0.5	15.4	48.3
SMILES	CYP2C19 activ	CYP2C19 inh	PostGolgi ctrl	CYP2C9 act	PostGolgi yeast	CYP2C9 inh
Nc1ccc(N2CCN(C(=O)c3ccco3)CC2)cc1	0.6	44.5	8.3	0.8	-0.8	17.7
Cc1ccc(C2C(C#N)=C(N)Oc3n[nH]c(C)c32)cc1 (configuration not stated)	0.7	26.9	-3.0	0.9	-0.8	9.2
CCOC(=O)N1CCN(C(=O)c2ccc3c(c2)sc2nc(-c4ccccc4)cn23)CC1	0.5	49.2	5.8	0.4	-4.3	57.3*
CC(C)CNC(=S)NNC(=O)c1ccc(OC(F)F)cc1	0.7	26.0	10.7	0.9	3.5	8.7
N#C/C(=C\c1ccc(-c2cccc(Cl)c2)o1)C(=O)Nc1cccc2cccnc12	1	-1.5	2.9	1.3	-4.9	-26.2
Cc1cccc(N2CCN(C(=O)c3c(C)nn(Cc4ccccc4Cl)c3C)CC2)c1C	1	1.6	37.6*	0.7	-3.5	33.5
CCOc1ccccc1C1N(c2ccc(OC)cc2)C(=O)C2CCCN21 (configuration not stated)	0.9	7.8	33.6*	0.9	-2.2	13.6
N#CCCN(CCC#N)c1nncs1	1	-4.7	13.9	0.9	-1.1	5.6
COc1cccc(C2=CC(c3ccc(OC)c(OC)c3OC)n3nnnc3N2)c1 (configuration not stated)	0.5	52.3*	11.2	0.2	13.4	81.0*
O=S(=O)(/C=C/c1ccccc1)Oc1ccccc1	0.2	78.6*	2.4	1.1	1.9	-7.0
O=C(Nc1ccccc1N1CCCCC1)c1ccccc1F	1.1	-6.4	34.2*	1.2	-4.0	-19.6
CC(C)(C)c1nc(S(=O)(=O)c2ccc(Cl)cc2)c(N2CCOCC2)o1	0.9	12.7	12.9	1	0.5	0.4
COc1ccccc1NC(=O)CSc1nc2nc(C)cc(C)c2c(=O)[nH]1	0.9	13.9	3.4	0.5	5.6	52.4*
N#CC1(c2c(O)nc3n(c2=O)CCCS3)CCCCC1	1	-0.9	-1.7	0.9	8.7	8.2
COc1ccc(C2=CC(c3sccc3C)n3nnnc3N2)cc1 (configuration not stated)	0.2	82.1*	12.0	0.1	-5.8	91.4*
CN(C1=C(N2CCCCC2)C(=O)c2ccccc2C1=O)c1ccccc1	0.1	94.7*	33.1*	0.1	-0.8	90.0*
Cc1ccc(Cn2nnc3c(=O)[nH]c(C4CCN(S(=O)(=O)c5ccc(F)cc5)CC4)nc32)cc1	nt	nt	0.2	nt	1.9	nt
NS(=O)(=O)c1cccn1-c1ncc(C(F)(F)F)cc1Cl	1	-4.1	-1.4	1	-5.0	-2.5
Cc1ccccc1N(CC(=O)N/N=C/c1ccccc1Cl)C(=O)c1ccccc1	1.1	-12.1	-0.9	1.1	-1.2	-10.5
CC1=C(C)NC(=S)SC1	1.1	-5.8	-3.5	1.1	-0.6	-8.6
Cc1nc2c(C(=O)N3CCCC3)cnn2c(C)c1Cc1c(F)cccc1Cl	0.5	53.6*	1.8	1.2	-5.0	-20.4
CCc1c(O)nc(SC2CC(=O)N(c3ccccc3)C2=O)[nH]c1=O (configuration not stated)	0.7	29.0	8.9	0.3	0.9	67.0*

Compound activity (PubChem)
